According to the supplement of paper PMC9950053:
Counter-ions that a name gives are not always drawn.

test system: Danio rerio larvae (5 dpf); test: excitability (activity period 17 minus period 16, 1-s interval sound) minus DMSO control (percentage points); higher = more acoustic excitability than DMSO larvae; conditions: 10 µM; exposure time: 3 h pre-incubation + 3 h imaging
Method: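 Wild-type 5 dpf zebrafish larvae (n=48 per drug, 96-well plates, 28.5 °C) were exposed to Tocris FDA-approved library compounds at 10 µM (0.1% DMSO) for 3 h before and 3 h during imaging. Images were taken every 6 s during visual (moving coloured lines) and acoustic stimuli, and larvae were tracked with the DeepLabCut-based Z-LaP Tracker. Each behavioural measure is the treated-group mean minus the DMSO vehicle control mean (n=844), in percentage points. This mapping covers compounds with 4-character plate codes.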

SMILES | excitability
COc1c(C)c2c(c(O)c1C/C=C(\C)CCC(=O)OCCN1CCOCC1)C(=O)OC2 [Mycophenolate mofetil] | 4.14
CCOc1nc2cccc(C(=O)O)c2n1Cc1ccc(-c2ccccc2-c2nnn[nH]2)cc1 [Candesartan] | -3.55
NC(=O)N1c2ccccc2C=Cc2ccccc21 [Carbamazepine] | 1.07
CC(C)C(=O)OCC(=O)[C@@]12O[C@H](C3CCCCC3)O[C@@H]1C[C@H]1[C@@H]3CCC4=CC(=O)C=C[C@]4(C)[C@H]3[C@@H](O)C[C@@]12C [Ciclesonide] | 6.47
CCOc1ccccc1OCCN[C@H](C)Cc1ccc(OC)c(S(N)(=O)=O)c1 [Tamsulosin hydrochloride] | 16.7
CC(C)(C)NC(=O)[C@@H]1C[C@@H]2CCCC[C@@H]2CN1C[C@@H](O)[C@H](Cc1ccccc1)NC(=O)[C@H](CC(N)=O)NC(=O)c1ccc2ccccc2n1 [Saquinavir mesylate] | 7.09
CC1(C)O[C@@H]2[C@@H](CO[C@@]3(COS(N)(=O)=O)OC(C)(C)O[C@@H]23)O1 [Topiramate] | 2
O=C(c1ccc(OCCN2CCCCC2)cc1)c1c(-c2ccc(O)cc2)sc2cc(O)ccc12 [Raloxifene hydrochloride] | 9.77
COc1cccc2c1C(=O)c1c(O)c3c(c(O)c1C2=O)C[C@@](O)(C(=O)CO)C[C@@H]3O[C@H]1C[C@H](N)[C@H](O)[C@H](C)O1 [Doxorubicin hydrochloride] | 15.5
CN(CCOc1ccc(CC2SC(=O)NC2=O)cc1)c1ccccn1 (stereo not given) [Rosiglitazone] | 17.9
CC(=O)O[C@H]1C(=O)[C@@]2(C)[C@H]([C@H](OC(=O)c3ccccc3)[C@]3(O)C[C@H](OC(=O)[C@H](O)[C@@H](NC(=O)c4ccccc4)c4ccccc4)C(C)=C1C3(C)C)[C@]1(OC(C)=O)CO[C@@H]1C[C@@H]2O [Taxol] | 2.27
CCCCCCCCc1ccc(CCC(N)(CO)CO)cc1 | 14.6
CCCCc1nc(Cl)c(CO)n1Cc1ccc(-c2ccccc2-c2nnn[nH]2)cc1 [Losartan potassium] | 6.79
Cc1ccc(O)c([C@H](CCN(C(C)C)C(C)C)c2ccccc2)c1 [Tolterodine L-tartrate] | 4.8
COc1c(C)c2c(c(O)c1C/C=C(\C)CCC(=O)O)C(=O)OC2 [Mycophenolic acid] | 1.48
CC(=O)O[C@]1(C(C)=O)CC[C@H]2[C@@H]3C=C(C)C4=CC(=O)CC[C@]4(C)[C@H]3CC[C@@]21C [Megestrol Acetate] | 12.4
CN/C(=N\CCSCc1nc[nH]c1C)NC#N [Cimetidine] | -2.33
C[C@]12CC[C@@H]3c4ccc(O)cc4C[C@@H](CCCCCCCCC[S+]([O-])CCCC(F)(F)C(F)(F)F)[C@H]3[C@@H]1CC[C@@H]2O (stereo not given in full) | 3.06
Cn1nnc2c(C(N)=O)ncn2c1=O [Temozolomide] | 0.618
OCCOCCN1CCN(C2=Nc3ccccc3Sc3ccccc32)CC1 [Quetiapine hemifumarate] | 9.04

SMILES | excitability
CN1CCC[C@@H]1CCO[C@](C)(c1ccccc1)c1ccc(Cl)cc1 [Clemastine fumarate] | 12.9
Cc1cc(C2CCCCC2)n(O)c(=O)c1 [Ciclopirox] | 5.61
CC(C)c1ccc2oc3nc(N)c(C(=O)O)cc3c(=O)c2c1 [Amlexanox] | 5.26
NC(=O)c1ncn([C@@H]2O[C@H](CO)[C@@H](O)[C@H]2O)n1 [Ribavirin] | 3.28
NS(=O)(=O)c1cc(C(=O)O)c(NCc2ccco2)cc1Cl [Furosemide] | -1.6
CC(C)N(CCCCOCC(=O)NS(C)(=O)=O)c1cnc(-c2ccccc2)c(-c2ccccc2)n1 [Selexipag] | 5.98
COC(c1ccccc1)(c1ccccc1)[C@H](Oc1nc(C)cc(C)n1)C(=O)O [Ambrisentan] | -1.02
CC(c1cc2ccccc2s1)N(O)C(N)=O (stereo not given) [Zileuton] | 6.27
CCOC(=O)N1CCC(=C2c3ccc(Cl)cc3CCc3cccnc32)CC1 [Loratidine] | -3.25
CC(C)c1nc(CN(C)C(=O)N[C@H](C(=O)N[C@@H](Cc2ccccc2)C[C@H](O)[C@H](Cc2ccccc2)NC(=O)OCc2cncs2)C(C)C)cs1 [Ritonavir] | 8.43
CC#C[C@]1(O)CC[C@H]2[C@@H]3CCC4=CC(=O)CCC4=C3[C@@H](c3ccc(N(C)C)cc3)C[C@@]21C [Mifepristone] | 5.63
Nc1cccc2c1CN(C1CCC(=O)NC1=O)C2=O (stereo not given) [Lenalidomide] | -1.97
O=C(Nc1c(Cl)cncc1Cl)c1ccc(OC(F)F)c(OCC2CC2)c1 [Roflumilast] | 13.4
Clc1ccc(COC(Cn2ccnc2)c2ccc(Cl)cc2Cl)c(Cl)c1 (stereo not given) [Miconazole nitrate] | -1.24
CN1CC2c3ccccc3Oc3ccc(Cl)cc3C2C1 (stereo not given) [Asenapine maleate] | 14.2
COc1ccc(-c2ccc3cc(C(=O)O)ccc3c2)cc1C12CC3CC(CC(C3)C1)C2 [Adapalene] | 0.726
CCOc1nc2cccc(C(=O)O)c2n1Cc1ccc(-c2ccccc2-c2noc(=O)[nH]2)cc1 [Azilsartan] | 4.01
CN1CCN(CCCN2c3ccccc3Sc3ccc(Cl)cc32)CC1 [Prochlorperazine dimaleate] | 27.2
CCOC(=O)C1=C(COCCN)NC(C)=C(C(=O)OC)C1c1ccccc1Cl (stereo not given) [Amlodipine besylate] | 1.82
CN(C)CC/C=C1/c2ccccc2COc2ccc(CC(=O)O)cc21 [Olopatadine hydrochloride] | 5.43
